Test [1] is described as follows: qHTS of pediatric cancer cell lines to identify multiple opportunities for drug repurposing: Primary screen for SJ-GBM2 cells (AID 1347091). Further: potency means the concentration at half of the fitted maximal effect. The method in brief:
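Eight- or eleven-point concentration series, 48 h treatment at 37 degrees C in growth media; readout CellTiter-Glo luminescence. Potency and efficacy were taken from the concentration-response curves.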
In general terms: qHTS replaces the single test concentration by a dilution series.

The nature of test [2]: qHTS of pediatric cancer cell lines to identify multiple opportunities for drug repurposing: Primary screen for SK-N-MC cells (AID 1347093). Further: potency means the concentration at half of the fitted maximal effect. The procedure, abridged: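 Metabolically active cells were quantified by ATP-dependent luminescence (CellTiter-Glo, 15 min at room temperature) following 48 h treatment. Cells had been plated at 500-1,000 per well and settled for 5 h beforehand.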

Test [3] can be described thus: qHTS of pediatric cancer cell lines to identify multiple opportunities for drug repurposing: Primary screen for NB-EBc1 cells (AID 1347095). Further: potency means the concentration at half of the fitted maximal effect. The procedure, abridged:
(§1)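 Cells plated at 500-1,000/well in growth medium, compounds added after 5 h. MIPE tested at 11 points (from 0.78 nM), NPC at 8 points (from 0.59 nM). CellTiter-Glo luminescence after 48 h; concentration-response curves from primary screen.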

Test [4] is described as follows: qHTS of pediatric cancer cell lines to identify multiple opportunities for drug repurposing: Primary screen for U-2 OS cells (AID 1347096). Further: nearly all actives have a fitted effect of over 50% in size. Further: potency means the concentration at half of the fitted maximal effect. The method in brief:
(§2)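 Cells (500-1,000/well) in growth media were settled 5 h at 37 degrees C, then given compounds for 48 h. Viability was read as CellTiter-Glo luminescence. Primary runs used MIPE at 11 points (0.78 nM-46 µM) and NPC at 8 points (0.59 nM-46 µM); follow-ups used 11 points.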

A short description of test [5]: qHTS of pediatric cancer cell lines to identify multiple opportunities for drug repurposing: Primary screen for Saos-2 cells (AID 1347097). Further: nearly all actives have a fitted effect of over 40% in size. Further: potency means the concentration at half of the fitted maximal effect. The method in brief:
as §1

A short description of test [6]: qHTS of pediatric cancer cell lines to identify multiple opportunities for drug repurposing: Primary screen for LAN-5 cells (AID 1347100). Further: potency means the concentration at half of the fitted maximal effect. The procedure, abridged: as §2
Test [7] in a line: qHTS of pediatric cancer cell lines to identify multiple opportunities for drug repurposing: Primary screen for BT-12 cells (AID 1347101). Further: nearly all actives have a fitted effect of over 25% in size. Further: potency means the concentration at half of the fitted maximal effect. The procedure, abridged: (§3)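 Cells (500-1,000/well) rested 5 h, then received compounds for 48 h; metabolically active cells were measured by CellTiter-Glo luminescence. Final concentrations spanned up to 46 µM (MIPE, 11-point) or 0.59 nM-46 µM (NPC, 8-point) in primary screens, 11-point in follow-ups.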

The nature of test [8]: qHTS of pediatric cancer cell lines to identify multiple opportunities for drug repurposing: Primary screen for Rh18 cells (AID 1347102). Further: nearly all actives have a fitted effect of over 65% in size. Further: potency means the concentration at half of the fitted maximal effect. The procedure, abridged: as §2
Test [9] in a line: qHTS of pediatric cancer cell lines to identify multiple opportunities for drug repurposing: Primary screen for MG 63 (6-TG R) cells (AID 1347105). Further: nearly all actives have a fitted effect of over 50% in size. Further: potency means the concentration at half of the fitted maximal effect. The method in brief: as §1
Test [10] in a line: qHTS of pediatric cancer cell lines to identify multiple opportunities for drug repurposing: Primary screen for control Hh wild type fibroblast cells (AID 1347106).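 Further: series mostly up to about 46 µM; a drop in luminescence marks cytotoxicity and a rise apparent proliferation; nearly all actives have a fitted effect of over 55% in size.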 The method in brief:
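Viability after 48 h compound treatment at 37C, 500-1,000 cells/well, read as ATP luminescence with CellTiter-Glo. Primary screens used 11-point (MIPE, 0.78 nM-46 µM) or 8-point (NPC, 0.59 nM-46 µM) final concentrations; follow-up screens used 11-point dilutions.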

Test [11] can be described thus: qHTS of pediatric cancer cell lines to identify multiple opportunities for drug repurposing: Primary screen for BT-37 cells (AID 1347094). Further: potency means the concentration at half of the fitted maximal effect. The method in brief:
as §1

The nature of test [12]: qHTS of pediatric cancer cell lines to identify multiple opportunities for drug repurposing: Primary screen for SK-N-SH cells (AID 1347098). Further: nearly all actives have a fitted effect of over 65% in size. Further: potency means the concentration at half of the fitted maximal effect. The procedure, abridged: as §3
Test [13] in a line: qHTS of pediatric cancer cell lines to identify multiple opportunities for drug repurposing: Primary screen for NB1643 cells (AID 1347099). Further: nearly all actives have a fitted effect of over 50% in size. Further: potency means the concentration at half of the fitted maximal effect. The method in brief: as §1
The nature of test [14]: qHTS of pediatric cancer cell lines to identify multiple opportunities for drug repurposing: Primary screen for Rh30 cells (AID 1347107). Further: series mostly up to about 46 µM; nearly all actives have a fitted effect of over 75% in size. The method in brief: as §2
The nature of test [15]: qHTS of pediatric cancer cell lines to identify multiple opportunities for drug repurposing: Primary screen for Rh41 cells (AID 1347108). Further: nearly all actives have a fitted effect of over 70% in size. Further: potency means the concentration at half of the fitted maximal effect. The method in brief:
as §1

The nature of test [16]: qHTS of pediatric cancer cell lines to identify multiple opportunities for drug repurposing: Primary screen for RD cells (AID 1347104). Further: nearly all actives have a fitted effect of over 55% in size. Further: potency means the concentration at half of the fitted maximal effect. The method in brief: as §1
A short description of test [17]: qHTS of pediatric cancer cell lines to identify multiple opportunities for drug repurposing: Primary screen for A673 cells (AID 1347092). Further: nearly all actives have a fitted effect of over 45% in size. Further: potency means the concentration at half of the fitted maximal effect. The method in brief: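 A673 cells (500-1,000 cells/well in growth media) were pre-incubated 5 h at 37 degrees C, then exposed to compounds for 48 h. Viability was read as CellTiter-Glo luminescence; concentration-response curves came directly from the primary screen.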

A short description of test [18]: qHTS of pediatric cancer cell lines to identify multiple opportunities for drug repurposing: Primary screen for OHS-50 cells (AID 1347103). Further: nearly all actives have a fitted effect of over 40% in size. Further: potency means the concentration at half of the fitted maximal effect. The method in brief: as §3

SMILES strings stand for the structures. Several values for one entry are separate records, joined by “and”; a condition that tells them apart may be missing. Equal values may be shown once. Inconclusive results are not listed. Activity calls are given as the source filed them. The call rests on the fitted dose curve; in most records, active means well fitted curve in the direction sought with a large enough effect; inconclusive means small, poorly fitted or top-dose-only effect, or another doubt; inactive means no such curve, though single readings can be large; an effect the other way counts as inactive or inconclusive.

Consider `CCn1c(-c2nonc2N)nc2cnc(Oc3cccc(NC(=O)c4ccc(OCCN5CCOCC5)cc4)c3)cc21`, for which the Potency in [1] was 0.235 µM (active); in test [2] it was 7.43 µM (active); in test [5], 0.662 µM (active); in [6] it was 2.96 µM (active); in [7], 6.11 µM (active). Besides, the Potency result in [3], in [4], in test [8], in [9] and in test [10] was “inactive” throughout.
With `N=c1nc(N2CCCCC2)cc(N)n1O`, the Potency entry in test [1], in test [11], in test [3], in test [4], in test [5] and in test [12] was “inactive” each time. Moreover, the Potency result in test [13], in test [6], in test [7], in test [8], in test [9] and in [10] was “inactive” each time. The Potency entry in [14] and in test [15] was “inactive” throughout.
Take `O=C(Nc1ccc(F)c(C(F)(F)F)c1)Nc1nnc(-c2ccncc2)s1`: the Potency entry in [1], in [11], in [4], in [5], in test [6] and in test [8] was “inactive” each time. Besides, the Potency entry in [10] and in test [15] was “inactive” each time. The Potency in [2] was 20.9 µM (active).
On to `CCCCCCCc1ccc(CCc2cccc(O)c2C(=O)O)cc1`, for which the Potency is 23.5 µM (active) in test [1] and 9.35 µM (active) in [2]. Besides, the Potency entry in [4], in [5], in [13], in test [6], in test [8] and in test [10] was “inactive” each time.
As for `CNC(=O)c1ccccc1Sc1ccc2c(/C=C/c3ccccn3)n[nH]c2c1`, the Potency is 5.31 µM (active) in test [1]; 2.99 µM (active) in test [2]; 1.5 µM (active) in test [3]; 13.3 µM (active) in test [5]; 17.4 µM (active) in test [7]; 10.6 µM (active) in test [8]. In addition, the Potency result in test [16] and in test [14] was “inactive” in each case.
Take `CS(=O)(=O)c1cccc(CNc2nc(Nc3ccc4c(c3)CCC(=O)N4)ncc2C(F)(F)F)c1`: the Potency in [1] is 10.5 µM (active); in [17], 14.8 µM (active); in test [11] it was 27.3 µM (active); in test [3] it was 14.8 µM (active); in test [4], 18.7 µM (active); in test [5], 16.6 µM (active). The Potency in [12] is 24.1 µM (active); in test [13], 16.6 µM (active); in [6] it was 3.32 µM (active); in [18] it was 6.11 µM (active); in [16], 16.6 µM (active); in [9], 11.8 µM (active). Further, in [10], the Potency entry was “inactive”.
Regarding `NCCc1ccc(O)c(O)c1`, the Potency entry in [1], in [11], in [3], in [4], in test [5] and in test [12] was “inactive” in each case. Besides, the Potency result in test [13], in test [6], in test [7], in test [8], in test [18] and in test [16] was “inactive” each time. In addition, the Potency entry in test [9], in [10], in [14] and in test [15] was “inactive” throughout. In addition, in [17], the Potency is 23.5 µM (active) and 10.6 µM (active).
As for `CCCS(=O)(=O)Nc1ccc(F)c(C(=O)c2c[nH]c3ncc(-c4ccc(Cl)cc4)cc23)c1F`, the Potency in [1] is 18.7 µM (active); in test [17], 9.35 µM (active); in [12], 4.82 µM (active); in [13], 3.32 µM (active); in test [6], 20.9 µM (active); in test [18], 6.85 µM (active). Further, the Potency in test [16] was 18.7 µM (active); in test [9], 14.8 µM (active).
`O=C1CCCC2=C1C(c1[nH]ncc1Cl)N=C(Nc1nc3ccccc3o1)N2` (stereo not given): the Potency result in test [1], in [17], in test [11], in test [3], in [4] and in test [6] was “inactive” throughout. Also, the Potency entry in test [8], in test [9] and in [14] was “inactive” in each case.
Turning to `Nc1ccc(S(=O)(=O)Nc2ccnn2-c2ccccc2)cc1`, the Potency entry in test [1], in [17], in test [11], in [3], in test [4] and in [5] was “inactive” in each case. Moreover, the Potency result in test [12], in test [13], in [6], in [7], in [8] and in test [18] was “inactive” in each case. Further, the Potency entry in test [16], in test [9], in test [10], in test [14] and in test [15] was “inactive” each time.
For `Cc1cc2c(F)c(Oc3ncnn4cc(OC[C@@H](C)O)c(C)c34)ccc2[nH]1`, the Potency in test [1] is 10.5 µM (active); in test [2], 0.264 µM (active); in test [11], 27.3 µM (active); in test [3], 13.2 µM (active); in [5], 18.7 µM (active); in test [12], 24.1 µM (active). Moreover, the Potency was 20.9 µM (active) in [6] and 30.6 µM (active) in test [18]. Moreover, in test [10], the Potency result is “inactive”.
As to `OCCC#Cc1nc(-c2ccc(F)cc2)c(-c2ccncc2)n1CCCc1ccccc1`, the Potency in [1] was 23.5 µM (active); in test [17] it was 18.7 µM (active); in test [3], 16.6 µM (active); in test [6], 16.6 µM (active); in test [18] it was 27.3 µM (active); in test [9] it was 29.6 µM (active). The Potency in test [15] was 18.7 µM (active). In addition, the Potency result in test [12] is “inactive”.

These data come from PubChem BioAssay (NCATS).
